Test results taken from the supplement of paper PMC10849652.
Targets with a hit are over-represented here; the source holds about 7,900 in all. About 0.6% of all pairs of compound and target were hits. A number with no mark means an inactive call.

Experiments:
Test in all cases: log2 fold change, soluble protein after heating vs DMSO (PISA); higher = thermal stabilisation; K562 cells, 10 uM, 30 min; active = over 0.2 and 3.5 SD of the protein, either way, in both replicates (recomputed)
bafetinib = compound: Cc1ccc(NC(=O)c2ccc(CN3CC[C@H](N(C)C)C3)c(C(F)(F)F)c2)cc1Nc1nccc(-c2cncnc2)n1 [bafetinib]
Outline: (§1)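 Aliquots of K562 cells (2×10^6 cells/mL) treated with 10 μM compound for 30 min were heated for 3 min over 48°C-58°C. After pooling and extraction in PBS with 0.5% NP-40 at 4°C, soluble protein from a 21,000xg, 90 min spin was quantified by TMTpro 16plex LC-MS/MS with channel sums equalised. Thermal stability is expressed against control samples, from duplicates, as a log2 fold change.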

[1] = compound: Cc1cccc(CC(=O)N2CCc3c2ccc(-c2cn(C)c4ncnc(N)c24)c3F)n1
Outline: as §1

nilotinib = compound: Cc1cn(-c2cc(NC(=O)c3ccc(C)c(Nc4nccc(-c5cccnc5)n4)c3)cc(C(F)(F)F)c2)cn1 [nilotinib]
Outline: as §1

[2] = compound: Cc1nc(Nc2n[nH]c3c2CN(C(=O)N[C@H](CN(C)C)c2ccccc2)C3(C)C)c2sccc2n1
Outline: as §1

dasatinib = compound: Cc1nc(Nc2ncc(C(=O)Nc3c(C)cccc3Cl)s2)cc(N2CCN(CCO)CC2)n1 [dasatinib]
Outline: as §1

[3] = compound: Cc1ncc(-c2ccnc(Nc3ccc(S(C)(=O)=O)cc3)n2)n1C(C)C
Outline: as §1

[4] = compound: Cn1cc(-c2ccc3c(c2)CCN3C(=O)Cc2cccc(C(F)(F)F)c2)c2c(N)ncnc21
Outline: as §1

[5] = compound: Cn1cc(-c2ccc3nnc(C(F)(F)c4ccc5ncccc5c4)n3n2)cn1
Outline: as §1

tipifarnib = compound: Cn1cncc1[C@@](N)(c1ccc(Cl)cc1)c1ccc2c(c1)c(-c1cccc(Cl)c1)cc(=O)n2C [tipifarnib]
Outline: as §1

mubritinib = compound: FC(F)(F)c1ccc(/C=C/c2nc(COc3ccc(CCCCn4ccnn4)cc3)co2)cc1 [mubritinib]
Outline: as §1

UniProt Q9NX18, sequence (Q9NX18 whole entry, looked up): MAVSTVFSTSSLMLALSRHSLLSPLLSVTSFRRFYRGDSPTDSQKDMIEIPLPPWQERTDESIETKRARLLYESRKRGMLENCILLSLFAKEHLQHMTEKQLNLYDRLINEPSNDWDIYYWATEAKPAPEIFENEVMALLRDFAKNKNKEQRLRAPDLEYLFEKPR
UniProt Q06609, sequence (Q06609 whole entry, looked up): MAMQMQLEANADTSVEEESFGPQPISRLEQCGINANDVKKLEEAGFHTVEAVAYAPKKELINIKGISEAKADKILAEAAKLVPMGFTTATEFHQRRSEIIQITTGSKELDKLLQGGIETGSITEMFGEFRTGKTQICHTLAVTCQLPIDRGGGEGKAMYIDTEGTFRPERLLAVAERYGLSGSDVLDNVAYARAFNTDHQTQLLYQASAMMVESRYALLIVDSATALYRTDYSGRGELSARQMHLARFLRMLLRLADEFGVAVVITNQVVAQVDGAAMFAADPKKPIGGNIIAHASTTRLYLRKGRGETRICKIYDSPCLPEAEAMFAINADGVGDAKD
UniProt Q9BY42, sequence (Q9BY42 whole entry, looked up): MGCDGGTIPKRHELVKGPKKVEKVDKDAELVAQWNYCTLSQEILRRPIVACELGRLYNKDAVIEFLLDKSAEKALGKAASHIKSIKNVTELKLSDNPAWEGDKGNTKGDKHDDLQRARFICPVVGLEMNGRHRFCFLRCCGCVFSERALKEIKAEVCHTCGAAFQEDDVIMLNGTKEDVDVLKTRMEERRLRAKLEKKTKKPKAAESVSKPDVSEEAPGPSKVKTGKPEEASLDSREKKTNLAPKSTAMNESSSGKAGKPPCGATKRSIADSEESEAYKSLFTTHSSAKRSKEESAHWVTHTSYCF
UniProt Q15050, sequence (Q15050 whole entry, looked up): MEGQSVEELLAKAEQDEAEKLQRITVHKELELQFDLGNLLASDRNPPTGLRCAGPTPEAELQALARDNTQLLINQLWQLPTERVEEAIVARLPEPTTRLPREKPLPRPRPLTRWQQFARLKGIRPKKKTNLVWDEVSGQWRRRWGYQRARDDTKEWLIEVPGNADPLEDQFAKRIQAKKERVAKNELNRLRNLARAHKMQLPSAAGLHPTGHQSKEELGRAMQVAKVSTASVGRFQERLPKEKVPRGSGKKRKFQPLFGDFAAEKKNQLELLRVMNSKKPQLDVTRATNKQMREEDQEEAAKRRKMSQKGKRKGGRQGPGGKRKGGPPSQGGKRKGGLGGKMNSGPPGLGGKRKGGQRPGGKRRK
UniProt O00767, sequence (O00767 whole entry, looked up): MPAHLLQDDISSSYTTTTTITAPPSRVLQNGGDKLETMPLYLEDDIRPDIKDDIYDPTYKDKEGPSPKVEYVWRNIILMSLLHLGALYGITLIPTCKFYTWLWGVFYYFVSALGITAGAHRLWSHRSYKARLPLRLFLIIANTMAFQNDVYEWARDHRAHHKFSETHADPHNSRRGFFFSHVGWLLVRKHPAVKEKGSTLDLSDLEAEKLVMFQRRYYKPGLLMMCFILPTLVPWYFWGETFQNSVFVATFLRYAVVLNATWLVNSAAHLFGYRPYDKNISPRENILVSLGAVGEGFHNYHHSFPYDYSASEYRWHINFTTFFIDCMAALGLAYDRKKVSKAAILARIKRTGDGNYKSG
UniProt Q96T23, sequence (Q96T23 whole entry, looked up): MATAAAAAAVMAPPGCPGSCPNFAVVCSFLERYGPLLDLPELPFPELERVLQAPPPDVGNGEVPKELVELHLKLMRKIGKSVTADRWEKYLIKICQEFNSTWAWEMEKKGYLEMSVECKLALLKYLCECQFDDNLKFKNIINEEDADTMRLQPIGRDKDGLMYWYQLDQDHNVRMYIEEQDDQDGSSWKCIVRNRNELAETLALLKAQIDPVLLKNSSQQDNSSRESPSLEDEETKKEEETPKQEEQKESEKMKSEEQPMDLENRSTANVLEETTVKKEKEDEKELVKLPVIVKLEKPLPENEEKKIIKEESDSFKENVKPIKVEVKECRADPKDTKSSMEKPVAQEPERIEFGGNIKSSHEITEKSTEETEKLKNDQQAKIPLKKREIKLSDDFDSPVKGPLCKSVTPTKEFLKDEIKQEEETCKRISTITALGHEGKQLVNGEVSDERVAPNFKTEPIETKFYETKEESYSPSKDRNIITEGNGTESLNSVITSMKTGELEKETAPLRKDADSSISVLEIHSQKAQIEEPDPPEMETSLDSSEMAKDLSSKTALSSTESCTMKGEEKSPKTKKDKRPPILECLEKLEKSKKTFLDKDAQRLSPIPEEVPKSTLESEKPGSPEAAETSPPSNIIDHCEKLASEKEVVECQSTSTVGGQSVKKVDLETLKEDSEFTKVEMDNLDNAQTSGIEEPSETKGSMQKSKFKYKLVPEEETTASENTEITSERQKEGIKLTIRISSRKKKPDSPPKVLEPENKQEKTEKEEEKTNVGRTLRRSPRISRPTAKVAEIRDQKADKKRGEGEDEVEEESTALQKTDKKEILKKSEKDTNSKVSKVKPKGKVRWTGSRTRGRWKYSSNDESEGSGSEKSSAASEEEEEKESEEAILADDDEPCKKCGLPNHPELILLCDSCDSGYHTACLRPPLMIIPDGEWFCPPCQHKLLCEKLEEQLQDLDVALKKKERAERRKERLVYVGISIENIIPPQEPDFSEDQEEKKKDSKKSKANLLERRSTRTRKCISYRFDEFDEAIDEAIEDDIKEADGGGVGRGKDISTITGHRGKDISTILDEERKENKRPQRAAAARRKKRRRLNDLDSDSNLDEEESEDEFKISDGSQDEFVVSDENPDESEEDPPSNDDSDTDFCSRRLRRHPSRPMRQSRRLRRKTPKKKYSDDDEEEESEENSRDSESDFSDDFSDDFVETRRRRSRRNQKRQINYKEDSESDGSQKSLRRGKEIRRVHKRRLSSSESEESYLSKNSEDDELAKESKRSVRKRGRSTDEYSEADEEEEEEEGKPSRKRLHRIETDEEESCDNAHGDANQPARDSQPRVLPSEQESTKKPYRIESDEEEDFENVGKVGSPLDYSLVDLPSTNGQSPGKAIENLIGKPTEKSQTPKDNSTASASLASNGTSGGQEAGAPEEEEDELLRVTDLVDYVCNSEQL
UniProt Q9H4A4, sequence (Q9H4A4 whole entry, looked up): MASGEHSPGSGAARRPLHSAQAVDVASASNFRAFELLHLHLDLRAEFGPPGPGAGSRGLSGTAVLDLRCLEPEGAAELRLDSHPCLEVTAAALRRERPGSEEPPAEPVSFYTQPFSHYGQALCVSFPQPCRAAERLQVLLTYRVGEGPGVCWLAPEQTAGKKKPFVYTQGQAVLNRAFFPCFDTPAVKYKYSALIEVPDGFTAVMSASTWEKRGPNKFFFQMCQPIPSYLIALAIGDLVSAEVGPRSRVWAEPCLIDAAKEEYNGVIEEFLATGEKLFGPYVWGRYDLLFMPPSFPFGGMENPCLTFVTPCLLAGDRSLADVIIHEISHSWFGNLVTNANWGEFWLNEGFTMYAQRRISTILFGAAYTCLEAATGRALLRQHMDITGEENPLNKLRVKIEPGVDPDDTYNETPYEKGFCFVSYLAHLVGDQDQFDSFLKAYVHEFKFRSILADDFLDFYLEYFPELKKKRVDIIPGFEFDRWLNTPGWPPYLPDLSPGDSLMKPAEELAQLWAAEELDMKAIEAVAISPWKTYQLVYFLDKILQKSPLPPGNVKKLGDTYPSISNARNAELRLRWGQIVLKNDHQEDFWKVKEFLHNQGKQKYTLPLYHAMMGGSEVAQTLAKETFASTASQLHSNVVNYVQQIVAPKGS
UniProt Q9NW64, sequence (Q9NW64 whole entry, looked up): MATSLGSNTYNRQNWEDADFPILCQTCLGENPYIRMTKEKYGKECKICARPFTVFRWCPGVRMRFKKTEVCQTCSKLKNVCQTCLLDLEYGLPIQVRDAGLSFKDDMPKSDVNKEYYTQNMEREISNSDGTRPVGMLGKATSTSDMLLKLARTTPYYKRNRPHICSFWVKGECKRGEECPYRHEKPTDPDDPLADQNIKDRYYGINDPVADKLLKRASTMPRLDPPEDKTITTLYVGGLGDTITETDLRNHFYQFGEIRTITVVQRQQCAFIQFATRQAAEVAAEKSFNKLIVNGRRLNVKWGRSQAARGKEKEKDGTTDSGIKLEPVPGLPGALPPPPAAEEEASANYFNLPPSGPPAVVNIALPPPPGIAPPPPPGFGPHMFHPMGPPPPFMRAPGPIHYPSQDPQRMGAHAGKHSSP
UniProt Q9BQY4, sequence (Q9BQY4 whole entry, looked up): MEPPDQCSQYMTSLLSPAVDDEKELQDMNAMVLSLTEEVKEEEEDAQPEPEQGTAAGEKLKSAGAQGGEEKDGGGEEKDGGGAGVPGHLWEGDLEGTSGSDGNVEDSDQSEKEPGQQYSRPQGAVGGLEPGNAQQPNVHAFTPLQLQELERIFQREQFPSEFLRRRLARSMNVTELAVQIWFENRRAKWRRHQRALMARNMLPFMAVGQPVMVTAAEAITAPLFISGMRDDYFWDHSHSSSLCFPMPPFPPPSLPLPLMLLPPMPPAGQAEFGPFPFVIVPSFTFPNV
UniProt P05543, sequence (P05543 whole entry, looked up): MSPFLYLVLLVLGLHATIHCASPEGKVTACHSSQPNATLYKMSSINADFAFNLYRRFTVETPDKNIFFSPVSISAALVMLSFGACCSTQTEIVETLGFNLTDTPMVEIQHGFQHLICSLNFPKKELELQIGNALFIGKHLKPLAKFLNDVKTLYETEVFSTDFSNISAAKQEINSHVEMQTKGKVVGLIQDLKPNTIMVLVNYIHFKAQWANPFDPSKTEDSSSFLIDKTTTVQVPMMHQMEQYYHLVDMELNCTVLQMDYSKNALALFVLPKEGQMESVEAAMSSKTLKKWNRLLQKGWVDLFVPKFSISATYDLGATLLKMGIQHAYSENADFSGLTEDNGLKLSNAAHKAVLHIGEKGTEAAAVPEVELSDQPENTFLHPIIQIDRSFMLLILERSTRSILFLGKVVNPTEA
UniProt Q8IZQ5, sequence (Q8IZQ5 whole entry, looked up): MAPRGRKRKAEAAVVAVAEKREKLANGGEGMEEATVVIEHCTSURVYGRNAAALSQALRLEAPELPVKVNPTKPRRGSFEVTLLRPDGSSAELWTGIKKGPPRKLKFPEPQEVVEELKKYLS

Target	log2 fold change (bafetinib)	log2 fold change [1]	log2 fold change (nilotinib)	log2 fold change [2]	log2 fold change (dasatinib)	log2 fold change [3]	log2 fold change [4]	log2 fold change [5]	log2 fold change (tipifarnib)	log2 fold change (mubritinib)
RHOXF2 (UniProt Q9BQY4)	-0.05	-0.215 (active)	0.009	-0.007	0.053	-0.058	0.008	-0.035	0.048	0.06
RPS6KA2 isoform 2 (UniProt Q15349)	-0.112	0.15	0.008	-0.571 (active)	-0.228	-0.013	0.001	0.021	-0.069	0.085
RRAGC (UniProt Q9HB90)	-0.07	-0.054	-0.005	0.022	0.05	-0.021	0.001	0.05	-0.027	0.031
RDH11 (UniProt Q8TC12)	-0.119	-0.048	0.099	-0.112	-0.079	-0.03	0.015	-0.022	0.059	-0.033
RSF1 (UniProt Q96T23)	0.117	-0.027	0.087	-0.102	-0.082	-0.096	0.046	0.079	-0.222	0.237
RAD51 (UniProt Q06609)	-0.002	0.021	-0.082	-0.006	-0.009	0.04	0.037	0.003	0.11	-0.017
RARS2 (UniProt Q5T160)	-0.148	0.104	-0.039	0.019	-0.023	-0.006	0.061	0.012	-0.008	0.075
RNF187 (UniProt Q5TA31)	0.009	0.088	0.029	-0.041	0.022	-0.001	-0.105	0.006	-0.07	0.102
RRP12 (UniProt Q5JTH9)	0.01	-0.036	-0.082	0.088	-0.028	0.184	-0.136	-0.123	-0.035	-0.096
RTF2 (UniProt Q9BY42)	-0.074	-0.001	-0.045	-0.125	-0.012	0.039	-0.071	-0.039	-0.065	-0.047
SCAF11 (UniProt Q99590)	0.173	-0.144	0.078	-0.007	0.144	0.379	-0.05	-0.03	0.067	0.052
RBM26 isoform 2 (UniProt Q5T8P6)	-0.003	0.058	-0.088	-0.432	-0.176	0.021	0.12	0.168	-0.033	0.045
SERINC3 (UniProt Q13530)	-0.031	-0.035	0.02	0.039	-0.123	0.07	-0.014	-0.077	-0.115	0.009
RRS1 (UniProt Q15050)	0.121	-0.125	-0.024	0.073	0.161	0.267	-0.431	-0.165	0.105	-0.226
RPS3A (UniProt P61247)	0.243	-0.031	0	0.201	0.099	-0.033	-0.127	-0.045	0.096	-0.058
RBM25 (UniProt P49756)	-0.067	-0.066	-0.012	-0.03	-0.049	-0.129	-0.044	-0.096	0.068	0.049
RAB5IF isoform 5 (UniProt Q9BUV8)	0.034	-0.01	-0.042	-0.011	0.062	-0.051	-0.054	0	-0.013	0.079
SLC1A3 (UniProt P43003)	-0.051	0.013	0.131	-0.063	-0.203	-0.077	0.133	-0.009	0.054	0.096
SLC12A9 (UniProt Q9BXP2)	-0.088	0.023	-0.069	0.05	0.057	-0.066	0.008	-0.006	0.025	0.001
RPS18 (UniProt P62269)	0.214	-0.015	-0.001	0.198	0.069	-0.054	-0.088	-0.001	0.031	-0.022

Target	log2 fold change (bafetinib)	log2 fold change [1]	log2 fold change (nilotinib)	log2 fold change [2]	log2 fold change (dasatinib)	log2 fold change [3]	log2 fold change [4]	log2 fold change [5]	log2 fold change (tipifarnib)	log2 fold change (mubritinib)
SDHAF2 (UniProt Q9NX18)	-0.083	0.166	-0.02	0.022	0.057	-0.007	0.056	0.017	0.007	0.058
SCYL3 isoform 2 (UniProt Q8IZE3)	-0.056	-0.017	-0.215	-0.167	-0.124	0.111	-0.062	-0.05	0.044	0.032
SIDT2 isoform 2 (UniProt Q8NBJ9)	-0.24	-0.025	-0.005	0.104	0.041	0.025	-0.003	0.038	0.073	-0.001
SLBP (UniProt Q14493)	0.11	-0.017	-0.05	-0.093	0.031	-0.423 (active)	-0.042	-0.033	0	-0.023
SEC23A (UniProt Q15436)	-0.011	0.024	-0.012	0.014	-0.07	-0.009	-0.018	-0.052	-0.013	-0.002
SCD (UniProt O00767)	-0.153	0.109	-0.063	-0.007	-0.026	-0.019	0.013	0.034	0.075	0.019
SH3GL1 (UniProt Q99961)	-0.018	0.069	-0.084	-0.18	-0.262	-0.014	0.055	0.02	-0.114	0.122
SEPTIN5 (UniProt G3XAH0)	-0.038	-0.013	-0.05	-0.024	-0.049	-0.008	-0.05	0.082	0.006	-0.011
SFXN5 (UniProt Q8TD22)	-0.3 (active)	0.017	-0.052	0.049	0.084	0.134	0.107	0.093	0.022	0.041
SCCPDH (UniProt Q8NBX0)	0.161	-0.046	0.189	0.019	0.008	0.174	0.273	-0.074	0.419 (active)	0.104
RPS19 (UniProt P39019)	0.242	-0.026	0.046	0.181	0.083	-0.021	-0.11	-0.068	0.055	-0.037
RPS20 isoform 2 (UniProt P60866)	0.178	-0.005	-0.006	0.223	0.05	-0.071	-0.078	-0.008	0.094	-0.059
RANBP2 (UniProt P49792)	-0.092	0.197	-0.05	0.087	-0.011	-0.043	-0.047	-0.051	-0.036	-0.073
RCOR1 (UniProt Q9UKL0)	0.011	0.021	-0.034	-0.107	-0.063	-0.062	-0.005	0.033	-0.087	0.07
RMC1 (UniProt Q96DM3)	-0.043	0.072	-0.032	-0.047	-0.063	-0.082	0.03	-0.016	0.045	0.012
RPS6KA3 (UniProt P51812)	-0.065	0.046	0.035	-0.798 (active)	-0.195	-0.019	-0.022	0.031	-0.028	0.02
RBM22 (UniProt Q9NW64)	-0.085	0	-0.019	-0.051	-0.07	0.024	-0.133	-0.071	0.008	-0.048
RSL1D1 (UniProt O76021)	0.288	-0.027	0.117	0.109	0.239	0.264	-0.427	-0.18	0.15	-0.244
SETMAR (UniProt Q53H47)	0	-0.07	-0.104	0.117	-0.013	0.163	0.028	0.127	0.054	0.04
RPTOR (UniProt Q8N122)	-0.005	0.034	-0.085	-0.103	-0.103	-0.045	-0.107	0.009	-0.062	0.033

Target	log2 fold change (bafetinib)	log2 fold change [1]	log2 fold change (nilotinib)	log2 fold change [2]	log2 fold change (dasatinib)	log2 fold change [3]	log2 fold change [4]	log2 fold change [5]	log2 fold change (tipifarnib)	log2 fold change (mubritinib)
RAB8B (UniProt Q92930)	-0.008	0.085	0.059	-0.036	0.015	-0.043	0.031	-0.016	-0.088	-0.062
RAB3D (UniProt O95716)	-0.142	-0.052	0.01	0.066	0.221	-0.116	0.075	-0.201	0.065	0.285
RNPEP (UniProt Q9H4A4)	0.003	0.035	-0.004	-0.041	-0.134	0.025	0.012	0.043	-0.116	0.051
RPL31 (UniProt P62899)	0.342	0.024	0.001	0.179	0.14	-0.041	-0.231	-0.082	0.151	-0.095
RPS4X (UniProt P62701)	0.332	0	0.051	0.206	0.061	-0.048	-0.251	-0.079	0.112	-0.105
RABGAP1L isoform 3 (UniProt Q5R372)	-0.045	0.024	-0.031	-0.001	-0.038	-0.037	-0.005	0.013	0.016	-0.001
RSRC1 (UniProt Q96IZ7)	0.042	-0.05	0.06	-2.01 (active)	0.028	-0.024	0.003	-0.021	0.038	0.012
RAB33B (UniProt Q9H082)	-0.01	0.012	0.01	0.018	-0.058	0.022	0	0.151	0.024	-0.01
RBM33 (UniProt Q96EV2)	-0.055	0.012	-0.036	-0.143	0.013	-0.11	0.024	-0.013	0.085	-0.004
RPS9 (UniProt P46781)	0.318	-0.001	0.003	0.206	0.106	-0.035	-0.176	-0.088	0.067	-0.09
RPS14 (UniProt P62263)	0.265	-0.061	0.029	0.184	-0.011	-0.047	-0.081	-0.091	0.07	-0.05
SLC19A1 (UniProt P41440)	0.11	0.039	0.01	0.012	0.024	0.026	0.103	-0.026	0.051	0.074
SEPTIN5 (UniProt Q99719)	-0.017	0.021	-0.011	0.002	-0.048	-0.006	0.051	0.025	-0.024	0.007
RARS (UniProt P54136)	0.04	0.069	-0.057	-0.021	-0.071	0.053	-0.08	-0.125	-0.117	-0.116
SELENOH (UniProt Q8IZQ5)	0.042	0.21	-0.02	0.011	0.076	0.012	-0.039	0.036	-0.01	-0.009
RPS5 (UniProt P46782)	0.2	0.002	0.046	0.178	0.069	-0.035	-0.122	-0.08	0.042	0.007
RNF167 (UniProt Q9H6Y7)	-0.049	-0.012	0.049	-0.014	0.039	0.025	-0.068	0.032	0.008	0.001
SEC23IP (UniProt Q9Y6Y8)	-0.23	0.036	-0.017	-0.061	-0.143	-0.026	0.148	0.009	-0.057	0.014
SERPINA7 (UniProt P05543)	-0.191	-0.152	0.05	0.115	0.098	0.392	0.238	0.001	0.104	-0.247
